± gives the standard deviation of the averaged measurements. The full data set covers some 6,500 targets. This sample favours those with the largest changes.
compound: Nc1ncnc2c1ncn2[C@@H]1O[C@H](COP(=O)(O)OP(=O)(O)OP(=O)(O)O)[C@@H](O)[C@H]1O [adenosine triphosphate]; experiment: NP40-soluble protein abundance relative to vehicle (solubility fold change) (ratio); higher = more soluble protein in presence of ATP; conditions: concentration: 6mM
Outline: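 Each value is a fold change relative to the detergent-processed vehicle, calculated per replicate from vsn-normalised intensities. Jurkat crude lysate received eight concentrations (0.1 to 10 mM) for 10 min at room temperature and 3 min at 37 °C, then was solubilised in 0.8% NP40 with benzonase (60 min, 4 °C). The ultracentrifuged supernatant was TMT-labelled and run by LC-MS/MS in three independent experiments.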

UniProt Q8IWE4, sequence (Q8IWE4 whole entry): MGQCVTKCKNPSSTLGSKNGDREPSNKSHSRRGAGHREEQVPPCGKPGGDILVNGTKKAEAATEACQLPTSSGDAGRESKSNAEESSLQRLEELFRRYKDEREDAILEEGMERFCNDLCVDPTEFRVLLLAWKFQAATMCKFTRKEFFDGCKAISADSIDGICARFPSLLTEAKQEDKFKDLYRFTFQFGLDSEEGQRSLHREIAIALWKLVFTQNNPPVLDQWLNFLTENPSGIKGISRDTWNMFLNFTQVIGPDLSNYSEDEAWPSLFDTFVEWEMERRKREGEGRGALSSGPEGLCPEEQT
UniProt Q12986, sequence (Q12986 whole entry): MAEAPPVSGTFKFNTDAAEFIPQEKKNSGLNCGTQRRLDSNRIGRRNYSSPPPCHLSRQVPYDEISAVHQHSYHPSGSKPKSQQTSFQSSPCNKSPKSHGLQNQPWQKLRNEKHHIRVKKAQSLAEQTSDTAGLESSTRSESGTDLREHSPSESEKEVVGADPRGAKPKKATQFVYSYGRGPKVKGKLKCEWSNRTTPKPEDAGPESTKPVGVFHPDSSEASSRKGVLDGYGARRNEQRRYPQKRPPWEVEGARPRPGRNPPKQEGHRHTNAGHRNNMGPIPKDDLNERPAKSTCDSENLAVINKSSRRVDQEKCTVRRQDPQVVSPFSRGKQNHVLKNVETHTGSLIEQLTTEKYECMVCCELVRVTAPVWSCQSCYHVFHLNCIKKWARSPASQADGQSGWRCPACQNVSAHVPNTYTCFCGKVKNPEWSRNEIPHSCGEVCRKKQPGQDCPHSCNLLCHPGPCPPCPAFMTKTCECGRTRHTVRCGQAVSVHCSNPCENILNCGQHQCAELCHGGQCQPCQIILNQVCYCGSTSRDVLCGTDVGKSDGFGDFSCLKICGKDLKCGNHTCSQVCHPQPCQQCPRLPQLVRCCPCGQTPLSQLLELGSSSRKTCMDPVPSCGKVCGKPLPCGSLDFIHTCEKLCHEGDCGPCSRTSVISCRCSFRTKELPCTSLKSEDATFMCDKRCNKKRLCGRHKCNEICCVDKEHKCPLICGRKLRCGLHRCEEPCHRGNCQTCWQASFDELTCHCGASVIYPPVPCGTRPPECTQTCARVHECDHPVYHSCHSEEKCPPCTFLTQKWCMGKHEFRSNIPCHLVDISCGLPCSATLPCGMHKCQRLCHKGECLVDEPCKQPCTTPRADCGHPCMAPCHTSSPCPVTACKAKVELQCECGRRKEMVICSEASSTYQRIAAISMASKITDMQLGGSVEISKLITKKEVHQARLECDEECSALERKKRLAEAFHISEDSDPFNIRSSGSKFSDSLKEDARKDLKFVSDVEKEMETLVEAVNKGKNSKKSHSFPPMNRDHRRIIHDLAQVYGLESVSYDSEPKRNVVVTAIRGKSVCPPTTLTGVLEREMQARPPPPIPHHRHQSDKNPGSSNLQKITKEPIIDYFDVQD
UniProt Q8IYD1, sequence (Q8IYD1 whole entry): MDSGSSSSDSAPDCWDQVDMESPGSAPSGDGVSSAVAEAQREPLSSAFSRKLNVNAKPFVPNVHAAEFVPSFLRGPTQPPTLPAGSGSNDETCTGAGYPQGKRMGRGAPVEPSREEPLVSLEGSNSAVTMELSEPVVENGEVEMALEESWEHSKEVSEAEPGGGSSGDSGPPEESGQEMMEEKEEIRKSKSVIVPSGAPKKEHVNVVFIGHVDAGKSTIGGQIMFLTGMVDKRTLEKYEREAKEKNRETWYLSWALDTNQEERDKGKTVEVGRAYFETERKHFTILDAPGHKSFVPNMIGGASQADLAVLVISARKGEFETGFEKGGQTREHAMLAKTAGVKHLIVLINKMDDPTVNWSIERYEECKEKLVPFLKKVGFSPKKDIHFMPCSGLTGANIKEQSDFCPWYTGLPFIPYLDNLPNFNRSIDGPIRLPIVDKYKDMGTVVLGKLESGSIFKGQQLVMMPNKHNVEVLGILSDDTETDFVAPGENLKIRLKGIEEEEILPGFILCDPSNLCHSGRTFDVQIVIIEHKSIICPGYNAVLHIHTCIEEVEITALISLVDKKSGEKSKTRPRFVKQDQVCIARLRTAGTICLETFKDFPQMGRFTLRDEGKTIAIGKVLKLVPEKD
UniProt Q13137, sequence (Q13137 whole entry, one chain of several): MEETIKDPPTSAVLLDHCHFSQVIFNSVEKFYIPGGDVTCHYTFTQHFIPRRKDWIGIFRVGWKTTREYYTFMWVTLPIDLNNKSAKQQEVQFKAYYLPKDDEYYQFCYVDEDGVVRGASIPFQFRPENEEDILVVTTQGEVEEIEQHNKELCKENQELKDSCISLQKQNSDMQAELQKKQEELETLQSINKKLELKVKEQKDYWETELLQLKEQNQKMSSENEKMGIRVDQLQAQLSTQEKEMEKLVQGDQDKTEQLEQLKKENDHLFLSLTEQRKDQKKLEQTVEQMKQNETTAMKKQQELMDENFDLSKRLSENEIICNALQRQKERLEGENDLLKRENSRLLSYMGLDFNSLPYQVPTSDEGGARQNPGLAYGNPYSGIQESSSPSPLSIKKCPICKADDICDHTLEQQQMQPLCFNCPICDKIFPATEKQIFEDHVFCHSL
UniProt Q13243, sequence (Q13243 whole entry): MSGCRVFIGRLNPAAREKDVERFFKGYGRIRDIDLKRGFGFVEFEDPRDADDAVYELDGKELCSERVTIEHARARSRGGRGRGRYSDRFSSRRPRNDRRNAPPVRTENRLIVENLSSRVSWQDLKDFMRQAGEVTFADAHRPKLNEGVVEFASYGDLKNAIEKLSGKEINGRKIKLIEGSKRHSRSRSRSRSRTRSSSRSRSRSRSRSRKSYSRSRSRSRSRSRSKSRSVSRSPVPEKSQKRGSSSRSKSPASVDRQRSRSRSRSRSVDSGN
UniProt Q13523, sequence (Q13523 whole entry, looked up): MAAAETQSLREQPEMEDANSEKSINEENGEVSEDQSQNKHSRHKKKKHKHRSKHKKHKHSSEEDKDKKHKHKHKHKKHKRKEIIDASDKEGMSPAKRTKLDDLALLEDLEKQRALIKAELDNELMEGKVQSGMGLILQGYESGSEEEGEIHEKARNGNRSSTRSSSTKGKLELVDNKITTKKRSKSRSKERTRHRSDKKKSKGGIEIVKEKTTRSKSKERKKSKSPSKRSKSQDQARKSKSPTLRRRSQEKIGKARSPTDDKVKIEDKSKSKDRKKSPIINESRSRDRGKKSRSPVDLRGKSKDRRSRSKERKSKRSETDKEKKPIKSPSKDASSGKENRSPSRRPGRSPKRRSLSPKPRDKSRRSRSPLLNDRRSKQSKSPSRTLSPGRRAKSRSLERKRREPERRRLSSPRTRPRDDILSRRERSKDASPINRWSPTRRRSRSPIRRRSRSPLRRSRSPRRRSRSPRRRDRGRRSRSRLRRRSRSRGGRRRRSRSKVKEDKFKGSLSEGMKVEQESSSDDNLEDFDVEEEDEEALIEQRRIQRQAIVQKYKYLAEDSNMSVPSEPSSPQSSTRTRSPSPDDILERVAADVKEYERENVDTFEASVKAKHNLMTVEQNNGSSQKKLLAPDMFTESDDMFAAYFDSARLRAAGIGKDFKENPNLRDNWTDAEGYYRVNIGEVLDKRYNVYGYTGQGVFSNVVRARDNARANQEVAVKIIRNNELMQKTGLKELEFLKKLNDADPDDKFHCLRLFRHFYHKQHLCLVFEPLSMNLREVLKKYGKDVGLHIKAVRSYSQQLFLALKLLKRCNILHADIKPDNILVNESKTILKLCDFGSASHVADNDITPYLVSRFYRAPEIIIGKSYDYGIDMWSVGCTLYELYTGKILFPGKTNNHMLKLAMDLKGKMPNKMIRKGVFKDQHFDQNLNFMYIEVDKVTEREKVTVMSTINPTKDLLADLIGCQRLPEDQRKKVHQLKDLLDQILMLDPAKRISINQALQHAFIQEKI
UniProt Q14011, sequence (Q14011 whole entry): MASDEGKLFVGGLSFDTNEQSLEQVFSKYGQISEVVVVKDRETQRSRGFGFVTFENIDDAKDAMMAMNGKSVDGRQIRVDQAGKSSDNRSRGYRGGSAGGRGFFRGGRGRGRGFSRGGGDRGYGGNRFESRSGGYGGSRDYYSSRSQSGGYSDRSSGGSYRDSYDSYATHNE
UniProt Q8N684, sequence (Q8N684 whole entry): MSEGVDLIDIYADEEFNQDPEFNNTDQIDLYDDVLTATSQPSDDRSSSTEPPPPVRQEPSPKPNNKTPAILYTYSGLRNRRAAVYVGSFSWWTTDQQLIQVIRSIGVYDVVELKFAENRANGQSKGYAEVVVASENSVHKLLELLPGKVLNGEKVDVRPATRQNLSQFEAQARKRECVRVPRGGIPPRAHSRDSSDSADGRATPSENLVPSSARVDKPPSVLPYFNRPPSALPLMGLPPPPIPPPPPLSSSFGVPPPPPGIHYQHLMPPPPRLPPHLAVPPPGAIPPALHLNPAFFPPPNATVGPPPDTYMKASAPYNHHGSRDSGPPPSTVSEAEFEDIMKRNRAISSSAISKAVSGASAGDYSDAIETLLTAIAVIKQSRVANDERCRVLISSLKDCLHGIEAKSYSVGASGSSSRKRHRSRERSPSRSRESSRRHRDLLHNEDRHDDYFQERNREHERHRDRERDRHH
UniProt Q16630, sequence (Q16630 whole entry): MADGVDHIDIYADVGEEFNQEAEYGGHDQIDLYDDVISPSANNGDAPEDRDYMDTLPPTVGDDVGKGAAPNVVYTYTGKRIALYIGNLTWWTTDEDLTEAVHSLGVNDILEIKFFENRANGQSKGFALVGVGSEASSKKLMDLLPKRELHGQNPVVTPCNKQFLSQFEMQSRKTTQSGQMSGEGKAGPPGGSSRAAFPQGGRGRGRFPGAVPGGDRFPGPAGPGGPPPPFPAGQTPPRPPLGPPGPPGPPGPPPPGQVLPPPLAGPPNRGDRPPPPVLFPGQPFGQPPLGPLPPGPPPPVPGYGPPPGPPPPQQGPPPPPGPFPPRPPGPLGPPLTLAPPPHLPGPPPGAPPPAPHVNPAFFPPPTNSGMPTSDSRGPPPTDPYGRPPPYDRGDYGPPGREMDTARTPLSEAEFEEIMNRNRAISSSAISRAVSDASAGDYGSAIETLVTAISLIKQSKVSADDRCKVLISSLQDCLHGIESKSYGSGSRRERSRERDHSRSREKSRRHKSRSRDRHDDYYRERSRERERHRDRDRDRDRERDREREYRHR

Target	NP40-soluble protein abundance
UniProt Q13137|Q13137-3|Q13137-4|Q13137-5|H0YBP4	0.986 ± 0.03
UniProt Q14498|Q14498-2	1.93 ± 0.13
UniProt Q8N684|Q8N684-2|Q8N684-3	1.81 ± 0.081
CIRBP (UniProt Q14011)	1.1 ± 0.061
GSPT2 (UniProt Q8IYD1)	1.01 ± 0.02
EFTUD2 (UniProt Q15029)	1.26 ± 0.075
UniProt Q12872|Q12872-2	1.77 ± 0.068
UniProt Q8WUY8|M0R1E3	0.966 ± 0.052
PRPF4B (UniProt Q13523)	1.6 ± 0.061
UniProt Q6PK18|Q6PK18-2	1.03 ± 0.074
UniProt Q13761|Q13761-2	1.19 ± 0.31
DCUN1D3 (UniProt Q8IWE4)	0.92 ± 0.034
UniProt Q14677|Q14677-3	1.11 ± 0.027
UniProt Q14155-1	1.02 ± 0.05
UniProt Q8NCU8-2	0.769 ± 0.068
DHX9 (UniProt Q08211)	1.55 ± 0.024
UniProt Q16630|Q16630-2	3.09 ± 0.32
UniProt Q7Z5G4|Q7Z5G4-3	0.885 ± 0.046
DDX60 (UniProt Q8IY21)	1.73 ± 0.15
ZNF672 (UniProt Q499Z4)	0.93 ± 0.078
NFX1 (UniProt Q12986)	1.46 ± 0.046
UniProt Q6KCM7-2|Q6KCM7-3|Q6KCM7|Q6KCM7-4|Q6KCM7-5	0.758 ± 0.085
LARP1 (UniProt Q6PKG0)	1.2 ± 0.069
UniProt Q8IZ81|D6RBS5	0.916 ± 0.12
UniProt Q13642-1|Q13642-4|Q13642-5	0.926 ± 0.091
UniProt Q641Q2|F8W7U3|Q641Q2-2	0.94 ± 0.094
FLCN (UniProt Q8NFG4)	0.988 ± 0.058
UniProt Q13243	1.95 ± 0.11

Reference: the supplement of paper PMC6411743
